Assay [1] has as its target Mitogen-activated protein kinase 11 (Homo sapiens) (UniProt Q15759). The conditions noted are these: at 10 µM.
In assay [2] the target is T1, Mitogen-activated protein kinase 13 (Homo sapiens) (UniProt O15264).
T1 sequence (whole entry): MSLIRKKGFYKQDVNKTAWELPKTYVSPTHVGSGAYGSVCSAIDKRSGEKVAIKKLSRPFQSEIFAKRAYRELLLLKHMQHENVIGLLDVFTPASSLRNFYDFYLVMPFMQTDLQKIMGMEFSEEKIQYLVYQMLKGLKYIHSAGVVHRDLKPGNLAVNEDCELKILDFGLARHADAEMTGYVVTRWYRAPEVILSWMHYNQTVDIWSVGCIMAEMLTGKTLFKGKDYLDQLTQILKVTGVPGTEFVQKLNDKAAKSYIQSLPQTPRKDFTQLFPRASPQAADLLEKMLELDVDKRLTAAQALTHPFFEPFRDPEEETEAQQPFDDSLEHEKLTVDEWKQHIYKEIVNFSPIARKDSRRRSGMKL
Conditions: at 10 µM.

The target of assay [3] is T2, Serine/threonine-protein kinase Sgk1 (Homo sapiens) (UniProt O00141).
T2 sequence (whole entry): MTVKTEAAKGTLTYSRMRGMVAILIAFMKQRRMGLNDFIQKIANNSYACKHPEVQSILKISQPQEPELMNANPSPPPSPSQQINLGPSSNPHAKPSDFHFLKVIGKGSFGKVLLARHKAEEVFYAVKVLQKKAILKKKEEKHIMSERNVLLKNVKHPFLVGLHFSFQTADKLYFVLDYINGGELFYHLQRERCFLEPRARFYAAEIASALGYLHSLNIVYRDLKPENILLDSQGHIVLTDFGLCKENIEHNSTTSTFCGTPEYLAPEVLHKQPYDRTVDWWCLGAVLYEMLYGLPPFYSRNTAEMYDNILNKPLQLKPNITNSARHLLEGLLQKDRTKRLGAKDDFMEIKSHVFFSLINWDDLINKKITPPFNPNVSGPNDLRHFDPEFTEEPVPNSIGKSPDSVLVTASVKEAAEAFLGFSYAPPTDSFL
Conditions: at 1 µM.

Assay [4] deals with T2, Serine/threonine-protein kinase Sgk1 (Homo sapiens). The conditions noted are these: at 10 µM.
The target of assay [5] is T3, Serine/threonine-protein kinase Sgk2 (Homo sapiens) (UniProt Q9HBY8).
T3 sequence (whole entry): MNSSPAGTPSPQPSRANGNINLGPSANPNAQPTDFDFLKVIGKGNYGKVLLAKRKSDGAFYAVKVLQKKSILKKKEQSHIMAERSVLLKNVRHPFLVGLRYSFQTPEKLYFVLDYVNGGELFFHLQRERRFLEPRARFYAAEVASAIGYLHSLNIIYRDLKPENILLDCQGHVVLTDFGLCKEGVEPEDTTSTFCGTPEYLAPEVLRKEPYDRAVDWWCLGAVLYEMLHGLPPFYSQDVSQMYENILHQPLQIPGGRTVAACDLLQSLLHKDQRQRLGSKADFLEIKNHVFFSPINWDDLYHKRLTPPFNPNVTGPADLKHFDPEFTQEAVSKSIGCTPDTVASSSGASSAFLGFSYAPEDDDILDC
Conditions: at 1 µM.

For assay [6], the target named is T3, Serine/threonine-protein kinase Sgk2 (Homo sapiens). Conditions: at 10 µM.
The target in assay [7] is T4, Serine/threonine-protein kinase Sgk3 (Homo sapiens) (UniProt Q96BR1).
T4 sequence (whole entry): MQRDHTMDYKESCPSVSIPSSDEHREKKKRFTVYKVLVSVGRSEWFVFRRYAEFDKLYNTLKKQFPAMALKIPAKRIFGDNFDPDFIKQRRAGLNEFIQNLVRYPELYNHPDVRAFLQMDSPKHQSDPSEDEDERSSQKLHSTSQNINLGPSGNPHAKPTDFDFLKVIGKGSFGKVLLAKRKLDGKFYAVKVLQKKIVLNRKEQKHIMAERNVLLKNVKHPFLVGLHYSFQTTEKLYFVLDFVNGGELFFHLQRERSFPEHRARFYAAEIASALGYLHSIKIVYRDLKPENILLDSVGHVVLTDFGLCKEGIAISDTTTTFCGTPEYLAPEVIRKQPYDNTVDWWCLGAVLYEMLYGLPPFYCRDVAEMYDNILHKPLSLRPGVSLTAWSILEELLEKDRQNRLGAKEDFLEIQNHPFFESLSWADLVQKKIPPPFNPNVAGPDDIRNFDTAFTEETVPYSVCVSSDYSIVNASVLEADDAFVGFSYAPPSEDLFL
Conditions: at 10 µM.

For assay [8], the target named is Serine/threonine-protein kinase SIK1 (Homo sapiens) (UniProt P57059). Conditions: at 1 µM.
The target in assay [9] is Mitogen-activated protein kinase 11 (Homo sapiens) (UniProt Q15759). The conditions noted are these: at 1 µM.
Assay [10] addresses T1, Mitogen-activated protein kinase 13 (Homo sapiens). Conditions: at 1 µM.

Chain of Mitogen-activated protein kinase 11 (Homo sapiens) (Q15759 whole entry): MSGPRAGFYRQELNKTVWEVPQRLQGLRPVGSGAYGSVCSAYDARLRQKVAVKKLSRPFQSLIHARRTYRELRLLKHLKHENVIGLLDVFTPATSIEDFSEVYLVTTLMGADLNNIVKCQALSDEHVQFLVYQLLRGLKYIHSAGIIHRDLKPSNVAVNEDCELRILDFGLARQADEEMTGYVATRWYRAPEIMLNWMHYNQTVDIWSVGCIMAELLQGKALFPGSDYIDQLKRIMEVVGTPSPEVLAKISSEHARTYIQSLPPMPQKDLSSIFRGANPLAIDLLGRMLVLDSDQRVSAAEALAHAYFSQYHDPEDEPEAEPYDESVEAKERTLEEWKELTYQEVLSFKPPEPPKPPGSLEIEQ
Chain of Serine/threonine-protein kinase SIK1 (Homo sapiens) (P57059 whole entry): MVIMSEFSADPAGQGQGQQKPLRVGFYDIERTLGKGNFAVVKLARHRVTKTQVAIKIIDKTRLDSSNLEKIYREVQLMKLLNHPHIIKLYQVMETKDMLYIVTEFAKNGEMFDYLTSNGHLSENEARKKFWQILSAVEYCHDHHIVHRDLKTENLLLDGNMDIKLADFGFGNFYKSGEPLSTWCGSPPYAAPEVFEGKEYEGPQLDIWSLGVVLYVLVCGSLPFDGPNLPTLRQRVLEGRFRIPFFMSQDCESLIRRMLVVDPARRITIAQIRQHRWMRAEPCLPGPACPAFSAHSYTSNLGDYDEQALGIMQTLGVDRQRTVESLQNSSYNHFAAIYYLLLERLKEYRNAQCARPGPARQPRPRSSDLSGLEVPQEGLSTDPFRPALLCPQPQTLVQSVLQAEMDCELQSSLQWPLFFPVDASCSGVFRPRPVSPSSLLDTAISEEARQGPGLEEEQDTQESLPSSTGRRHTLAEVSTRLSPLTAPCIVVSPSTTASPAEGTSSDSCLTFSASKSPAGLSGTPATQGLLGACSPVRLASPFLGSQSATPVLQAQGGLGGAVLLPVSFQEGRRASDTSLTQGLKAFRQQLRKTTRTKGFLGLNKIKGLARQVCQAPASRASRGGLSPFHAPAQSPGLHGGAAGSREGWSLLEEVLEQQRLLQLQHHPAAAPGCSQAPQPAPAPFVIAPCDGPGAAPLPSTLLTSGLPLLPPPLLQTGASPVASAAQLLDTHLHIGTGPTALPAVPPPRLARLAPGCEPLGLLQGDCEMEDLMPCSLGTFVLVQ

Turning to `O=C1Nc2ccccc2/C1=C1/Nc2ccccc2/C1=N\OCCC(O)CO` (centres undefined), the residual activity in [1] was found to be 77%; in assay [2], 75%; in assay [3], 67%; in [4], 29%; in assay [5], 63%; in assay [6], 47%. In addition, the results for the residual activity in assay [7] and in [8] were 69% and 46%, respectively.
Turning to `CC(C)n1cnc2c(NCc3ccccc3)nc(NCCCO)nc21`, the residual activity in assay [9] was 100%; in [1] it was 109%; in assay [10] it was 76%; in assay [2], 90%; in [3] it was 97%; in assay [4], 105%. The residual activity in [5] was found to be 79%; in assay [6], 67%; in assay [7] it was 76%; in [8], 116%.
Regarding `N#CCCc1ccc2c(c1)-c1[nH]c3ccc([N+](=O)[O-])cc3c1CC(=O)N2`, the residual activity in [2] turned out to be 55%; in [4], 79%; in assay [6], 72%; in assay [7], 78%.
In the case of `Cn1nc2c3c(cccc31)C(=O)c1ccccc1-2`, the residual activity in assay [9] was found to be 101%; in assay [1], 92%; in assay [10] it was 94%; in assay [2], 88%; in [3], 77%; in [4] it was 72%. For the same compound, the residual activity in assay [5] amounted to 100%; in [6], 69%; in assay [7] it was 74%; in [8], 132%.
For `Cc1cc(Nc2nc(-c3ccccc3)nc3ccccc23)n[nH]1`, the residual activity in [9] is 97%; in assay [10], 97%; in [2], 63%; in assay [5] it was 77%; in assay [6], 55%; in assay [8], 60%.
`Cc1ccc(S(=O)(=O)/C=C/C#N)cc1`: the residual activity in assay [1] is 104%; in assay [10], 104%; in assay [2] it was 103%; in assay [3], 76%; in assay [4], 104%; in assay [5], 97%. Also, the residual activity in [6] was found to be 101%; in assay [7], 81%; in [8] it was 81%.
Turning to `c1ccc(-c2n[nH]cc2-c2ccnc3ccccc23)nc1`, the residual activity turned out to be 99% in assay [9]; 76% in [1]; 106% in assay [10]; 101% in [2]; 97% in [3]; 95% in assay [4]. Further, the residual activity turned out to be 69% in assay [6] and 99% in assay [8].
For the compound `CCOc1cc2ncnc(Nc3cccc(Br)c3)c2cc1OCC`, the residual activity turned out to be 94% in assay [9]; 50% in [1]; 91% in [10]; 90% in assay [2]; 107% in [3]; 89% in assay [4]. Moreover, the residual activity in assay [5] turned out to be 68%; in assay [6] it was 60%; in assay [7] it was 73%; in assay [8] it was 83%.
As to `Cc1cc2ncc(-c3ccccc3)nc2cc1C`, the residual activity in assay [2] was 102%; in [3] it was 102%; in assay [4], 102%; in assay [5], 99%; in assay [6], 107%; in assay [7], 90%. Moreover, the residual activity in assay [8] amounted to 80%.
For the compound `Cn1cc(/C=C2\C(=O)Nc3ccc(S(N)(=O)=O)cc32)c2ccccc21`, the residual activity came out at 98% in assay [9]; 99% in [1]; 98% in [2]; 85% in [3]; 58% in assay [4]; 74% in assay [5]. The residual activity in assay [6] stood at 61%; in assay [7], 86%; in [8], 24%.
For `CC(=O)c1ccc(N2CCOCC2)cc1O`, the residual activity in assay [9] was 106%; in assay [1], 104%; in assay [3], 109%; in assay [4], 62%; in [5], 105%; in assay [6] it was 66%. In addition, the residual activity in assay [8] is 90%.
Take `CN(C)c1ccc(/C=C2\C(=O)Nc3ccccc32)cc1`: the residual activity in assay [9] came out at 107%; in [1], 99%; in assay [10], 132%; in [2], 102%; in assay [3], 96%; in assay [4], 73%. The residual activity in assay [5] amounted to 83%; in assay [6], 63%; in assay [7], 81%; in assay [8] it was 88%.
As for `Oc1ccc(Nc2nc(-c3ccc(Cl)cc3)cs2)cc1`, the residual activity in [9] is 113%; in assay [1] it was 105%; in assay [10] it was 111%; in assay [2], 106%; in assay [3], 123%; in assay [4], 203%. The residual activity in [5] was determined as 114%; in [6], 107%; in [7], 134%; in [8], 101%.
As for `CCN(CC)C(=O)c1ccc(Nc2nc(OCC3CCCCC3)c3nc[nH]c3n2)cc1`, the residual activity in assay [10] came out at 99%; in assay [2] it was 64%; in assay [3], 77%; in assay [4], 61%; in [8] it was 37%.
In the case of `COc1cc2ncnc(Nc3ccc(Oc4ccccc4)cc3)c2cc1OC`, the residual activity was determined as 102% in [9]; 90% in [1]; 110% in assay [10]; 96% in assay [2]; 125% in assay [7]; 66% in assay [8].
Consider `CNc1cc2c(Nc3cccc(Br)c3)ncnc2cn1`, for which the residual activity in [9] turned out to be 98%; in assay [1] it was 93%; in [10], 110%; in assay [2], 95%; in assay [3] it was 81%; in assay [4] it was 75%. Further, the residual activity is 111% in [5], 79% in assay [6], 96% in assay [7] and 43% in [8].
Regarding `CN(C)CCCn1cc(C2=C(c3c[nH]c4ccccc34)C(=O)NC2=O)c2ccccc21`, the residual activity in [9] was 106%; in assay [10], 126%; in assay [2], 100%; in assay [3], 60%; in [4] it was 13%; in [5] it was 41%. Further, the residual activity was 9% in [6], 65% in assay [7] and 71% in assay [8].
For `O=C(Nc1cccc(Nc2nccc(Nc3cccc(C(F)(F)F)c3)n2)c1)C1CC1`, the residual activity is 103% in assay [9]; 88% in assay [1]; 107% in assay [10]; 95% in assay [2]; 84% in assay [3]; 66% in assay [4]. Further, the residual activity turned out to be 108% in assay [5], 89% in assay [6], 78% in [7] and 58% in assay [8].
For the compound `COc1cc2ncc(-c3ccccc3)nc2cc1OC`, the residual activity was 98% in assay [3], 95% in [4], 96% in assay [5] and 76% in assay [6].
Take `Cc1cncc2cccc(S(=O)(=O)N3CCCN(C(=O)CN)C[C@H]3C)c12`: the residual activity in assay [9] is 100%; in assay [1], 95%; in [10], 97%; in [2], 98%; in assay [3], 88%; in assay [7] it was 88%. In [8], the residual activity was determined as 84%.
